“And” between values parts separate entries of the source, which are not always exact repeats. Equal values may be shown once. This is part of a sample that, as a whole, favours compounds with a hit. Of some 83,000 tested, about 20% had one in any assay.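 Each cell line was grown in a 96-well plate and treated with one concentration of compound for 48 hours. Values below 10 were considered active.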 The source made the active and inactive calls.
The compounds below were run on HL-60(TB) leukemia (assay: NCI-60 one-dose screen, 48 h (100 = growth as untreated, 0 = no growth, -100 = all killed)). Conditions: 10 µM unless noted.
With `CC[Si](CC)(CC)OC1[C@@H](O[Si](CC)(CC)CC)[C@@H](CNC(=O)NC)O[C@H]1n1cnc2c(NC(=O)Nc3ccccc3)ncnc21` (stereo partly specified) the growth was -39.6% (active). For `CSc1ccc(SC2c3ccc(C)cc3Oc3nc(N)c(C#N)c(N)c32)cc1` (stereo unspecified), the growth was -52% (active). For `CS(=O)(=O)OCC1NC(=O)C(COS(C)(=O)=O)NC1=O` (stereo unspecified), the growth was 98% (inactive) and 106% (inactive). With `COCCNCC(O)Cn1c2ccc(Cl)cc2c2cc(Cl)ccc21` (stereo unspecified) the growth was -42.6% (active). In the case of `COc1ccc(-c2cnnn2-c2nonc2-n2cccc2)cc1`, the growth is reported as -37.9% (active). With `C=C(C)[C@@H]1CC[C@]2(CN)CC[C@]3(C)[C@H](CC[C@@H]4[C@@]5(C)CCC(N)[C@@](C)(CO)[C@@H]5CC[C@]43C)[C@@H]12` (stereo partly specified) the growth was -66.1% (active). With `COc1ccc(-c2oncc2-c2cc(OC)c3c(c2)OCO3)cc1` the growth was -6.72% (active). `COc1ccccc1NC(=O)Cn1cc(CN2CCN(c3ccnc4cc(Cl)ccc34)CC2)nn1` was tested, and the growth was 131% (inactive). `Cc1ccc(NCCN(C)CC(C)O)c2c(=O)c3ccc(Cl)cc3sc12` (stereo unspecified) was tested, and the growth was 9.65% (active). In the case of `CC(=O)c1c(C)c2cnc(Nc3ccc(N4CCNCC4)cn3)nc2n(C2CCCC2)c1=O`, the growth is reported as 21.8% (inactive). With `COc1cccc(-c2nn(-c3ccccc3)cc2-c2ccnc(NCCNC(=O)Nc3cccc(C(F)(F)F)c3)c2)c1` the growth was 2.15% (active). With `CCc1ccc(Oc2cn[nH]c2-c2ccc(OCCc3ccc(F)cc3)cc2O)cc1` the growth was 111% (inactive). With `CCCCCCN(CCCCCC)C(=N)c1ccnc2ccccc12` the growth was 43.2% (inactive). For `CN(C)CCC(=O)c1ccc(Cl)cc1`, the growth was 113% (inactive) and 110% (inactive). For `O=C1C(Cl)=C(Nc2ccc(Nc3ccccc3)c(NC3=C(Cl)C(=O)c4ccccc4C3=O)c2)C(=O)c2ccccc21`, the growth was 61.6% (inactive). With `O=C1CCC(=O)N1CC1CC2CCC1C2` (stereo unspecified) the growth was 128% (inactive) and 97.8% (inactive). With `N#CCNC(=O)c1ccc(-c2ccnc(Nc3ccc(N4CCOCC4)cc3)n2)cc1` the growth was -25.3% (active). With `O=C(Nc1ccc2cc3ccc(NC(=O)NC4CCCCC4)cc3nc2c1)NC1CCCCC1` the growth was 99.3% (inactive). For `C/C(O)=C(/C=N\C(=S)Nc1ccc(S(=O)(=O)Nc2nccs2)cc1)C(=O)Nc1ccccc1C`, the growth was 105% (inactive). For `Cc1cc(O)c(C(C)C)cc1S(=O)(=O)O` (tested in a mixture with another compound), the growth was 84.2% (inactive) and -0.846% (active) and 104% (inactive). In the case of `O=C(/C=C/c1cc2ccccc2[nH]c1=O)/C=C/c1cc2ccccc2[nH]c1=O`, the growth is reported as 24.7% (inactive). For `Cn1c2nc3ccccc3c-2nc2ccccc21`, the growth was 88.8% (inactive) and 55.2% (inactive). For `CN(CCn1sc(=O)n(Cc2ccccc2)c1=O)Cc1ccc2c(Cl)cc(Cl)c(O)c2n1`, the growth was 40.7% (inactive). `CCCCOc1ccc(/C=N/Nc2cc(C)nc3ccc(Cl)cc23)cc1` was tested, and the growth was -30.2% (active). With `COc1ccccc1C(C)=O` the growth was 105% (inactive) and 102% (inactive). `CCC(CC)C(=O)OC(C)COc1ccc(C(C)(C)C)cc1` (stereo unspecified) was tested, and the growth was 104% (inactive). For `O=C(CN1CCN(c2cc3c(cc2F)c(=O)c(C(=O)O)cn3C2CC2)CC1)Nc1nc(-c2ccccc2)cs1`, the growth was 82.1% (inactive). For `O=C1Nc2ccccc2/C1=C\c1nc(-c2ccccc2F)n2ccccc12`, the growth was 73.4% (inactive). `CC1OS(=O)OC1C` (stereo unspecified) was tested, and the growth was 96.3% (inactive) and 89.9% (inactive). In the case of `COc1cccc2c1C(=O)c1c(O)c3c(c(O)c1C2=O)C[C@@](O)(C(=O)CO)C[C@@H]3OC1CC(OC(C)=O)C(OC(C)=O)C(C)O1` (stereo partly specified), the growth is reported as -40% (active). In the case of `OB(O)c1cccc(-c2nc3ccc4[nH]ncc4c3c3c2CCCC3)c1F`, the growth is reported as 32.1% (inactive). With `c1ccc(NCc2ccc3c(c2)OCO3)cc1` the growth was 94.6% (inactive) and 96.1% (inactive). With `c1csc([C@@H]2C[C@@H]3Cc4ccc5ccccc5c4N2O3)c1` the growth was 104% (inactive). In the case of `COc1ccc(NC(=O)c2ccoc2COc2ccccc2)cc1`, the growth is reported as 96.9% (inactive). With `CC[C@@H](C)/C=C(C)/C=C/C(O)=C1\C(=O)N[C@@H](Cc2ccc(OC(=O)[C@@](OC)(c3ccccc3)C(F)(F)F)cc2)C1=O` the growth was 8.34% (active). `CC(C)N(Cc1ccccc1)c1c(S)ssc1=S` was tested, and the growth was -23.3% (active).

From PubChem BioAssay (NCI)
